Source: PubChem
Only a selection was taken, and hits are over-represented in it overall.
HTT cytoprotect: cytoprotection in Huntington HTT-Q103 PC12 cell model; PC12 HTT-Q103 induced, cytoprotection, ATP luminescence, 40 h; Potency, µM (highest dose often 56.4 µM), for the others: cytoprotection (ATP increase), most hits filed as activators; AID 1471; actives 0.14% (n = 230,000); further: potency means the concentration at half of the fitted maximal effect; % of control where 0% means no effect; nearly all actives have a fitted effect of over 45% in size
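PC12 cells stably carrying ecdysone-inducible Htt exon 1 (Q103)–GFP were induced with 100 nM tebufenozide (final) alongside library compounds in a dose series. Cytoprotection was scored as retained ATP by ATPlite luminescence.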
HttQ103 aggreg: inhibitors of mutant huntingtin aggregate formation in PC12 cells. PC12 HttQ103-GFP aggregates, Acumen cytometry, 40 h. Potency, µM (titrated, usually from 46.1 µM), for inactives: at the highest dose activity change, negative = inhibition, hits mostly inhibitors. actives 1.1% (n = 220,000); further: potency means the concentration at half of the fitted maximal effect; on the % scale 0 is the no-effect control and ±100 the full control effect; nearly all actives have a fitted effect of over 60% in size
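Ecdysone-promoter PC12 model expressing HTT exon 1 Q103 fused to GFP, induced by tebufenozide at 100 nM final. Compounds titrated; aggregates sized 1–25 µm scored on a 488 nm laser cytometer.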
PNC inhibitor: perinucleolar compartment assembly inhibition. actives 3.1% (n = 140,000). PC3M PTB-GFP, PNC prevalence imaging, 16 h; active compounds read low. activity change (PNC), negative = inhibition, % at 10 µM. AID 2417;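 active means readout at or below -70, meaning at least 70% loss of cells showing the perinucleolar compartment, a nuclear body marking cancer cells; inconclusive means readout between -30 and a set limit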;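 further: plate controls were DMSO wells for no effect and camptothecin positive control wells for full effect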
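Compounds are pinned in duplicate onto adhered PC3M cells stably expressing GFP-tagged PTB and incubated 16 h at 37 C. Cells are then fixed, nuclei stained with Hoechst, and PNC-positive cells counted.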
* = called active by the depositor; ? = inconclusive; . = no result given; [ ] = remark or other dose. Unless noted, the call rests on the fitted dose curve; in most records, active means well fitted curve in the direction sought with a large enough effect; inconclusive means small, poorly fitted or top-dose-only effect, or another doubt; inactive means no such curve, though single readings can be large; an effect the other way counts as inactive or inconclusive.

SMILES	HTT cytoprotect	HttQ103 aggreg	PNC inhibitor
CCCC(=O)Nc1cccc(-c2nc3cc(C)c(C)cc3o2)c1	-62%	-10%	35
Cc1cc(C(F)(F)F)n2nc(C)c(-c3ccc(Cl)cc3)c2n1	22%[10 µM]	?	23
COc1ccc(NC(=O)NCc2ccncc2)c(OC)c1	-44%	4%	48
Cc1ncoc1C(=O)Nc1nccs1	-3%[0.074 µM]	-6%	10
Cc1oc(-c2ccccc2Cl)nc1CSCC(=O)NC1CCCC1	-22%	11%[9.22 µM]	26
CC(C)(C)NC(=O)C(c1ccco1)N(Cc1ccc(F)cc1)C(=O)c1snc(C(N)=O)c1N (configuration not stated)	4%	12%[9.22 µM]	-9
CC(C)C(NC(=O)c1ccco1)C(=O)OCc1cc([N+](=O)[O-])cc2c1OCOC2 (configuration not stated)	-36%	-9%[9.22 µM]	.
COc1cc(OC)cc(-c2nc3ccccc3c(=O)n2OC(=O)c2ccc(C)c(C)c2)c1	23%[10 µM]	?	-1
Cc1sc2nc(CN(C(=O)NCc3ccccc3)C3CCCC3)[nH]c(=O)c2c1C	19%[10 µM]	6%[9.22 µM]	.
Cn1nc(OCC(N)=O)ccc1=O	17%[10 µM]	21%	-100*
COc1ccc(Br)cc1-c1noc(-c2ccccc2F)n1	-25%	4µM*	?
Cc1ccccc1NC(=O)c1cc(S(=O)(=O)N2CCCCC2)cs1	-14%	-56%	-6
CCOC(=O)C1CCN(C(=O)COc2ccc(S(=O)(=O)NC(C)C)cc2)CC1	-7%	13%	-19
O=C(Nc1cc2c(oc1=O)CCCC2=O)c1cccc(Cl)c1	15%	15%	-106*
COC(=O)C(C)c1ccc(C(=O)c2cccs2)cc1 (configuration not stated)	-2%	.	.
Cc1cc(C)n2nc(C(=O)OCC(=O)Nc3ccc4c(c3)OCO4)nc2n1	-4%[10 µM]	0%	-94*
CN(Cc1ccccc1)C(=O)COc1cc(=O)n(C)c2ccccc12	-4%	4%[9.22 µM]	1
COC(=O)c1ccc2nc(NC(=O)C(C)C)sc2c1	-73%	-15%	.
COCCCNCCOCCOc1ccccc1-c1ccccc1	-6%[10 µM]	14%	-17
C/C(=N\NC(=O)CC#N)c1cc2ccc(O)cc2oc1=O	-8%	12%	.
COc1cc2c(cc1OC)CN(CC(=O)Nc1ccc(C)cc1)CC2	-39%	5%	-89*
COc1ccc(C2NC(=S)NC(C)=C2C(=O)Nc2ccccn2)cc1OC (configuration not stated)	29%[10 µM]	24%	?
COc1ccc(CCNC(=O)Cc2ccc(OCc3ccccc3)c(OC)c2[N+](=O)[O-])cc1OCc1ccccc1	-6%	?	-101*
O=C(Nc1ccc(F)cc1)c1cc(S(=O)(=O)N2CCCCC2)cs1	-9%	10µM*	-24
CCN1CCN(C(=O)Nc2cccc(C(F)(F)F)c2)CC1	-7%[0.074 µM]	4%	-123*
SMILES	HTT cytoprotect	HttQ103 aggreg	PNC inhibitor
Cc1ccc(CSc2nnc(CC(=O)Nc3ccc(C)cc3)n2C)cc1	-7%	24%	100
O=C1CC(Sc2nnc(-c3ccccc3)o2)C(=O)N1c1ccccc1 (configuration not stated)	-93%	?	19
COc1ccc(C(=O)NC(Nc2ccccc2)C(Cl)(Cl)Cl)cc1 (configuration not stated)	-8%	?	106
Cc1cccc(C)c1-n1nnnc1S(=O)(=O)Cc1ccccc1Cl	-8%	?	?
COc1ccccc1-n1c(SCC(=O)N2CCCC2)nc2cccnc21	-14%	28%	-110*
CCCCOCCCNc1ncnc2c1[nH]c1ccccc12	-20%	?	13
O=C1Nc2ccc(Br)cc2C12NNc1ccccc1O2 (configuration not stated)	-4%	22%	.
COc1ccc(NC(=O)c2nc[nH]c2C(=O)N2CCN(c3ccccc3)CC2)cc1	4%[10 µM]	16%[9.22 µM]	.
Cc1ccc(C(=O)Nc2ccccc2C(=O)N2CCCC2)cc1[N+](=O)[O-]	.	-4%	-8
O=C1NC(=O)/C(=C/c2cccc([N+](=O)[O-])c2)N1	4%[10 µM]	3%[9.22 µM]	.
CCCCCCC(C)n1[nH]c(=O)c2c(C)cc(=O)[nH]c21 (configuration not stated)	-30%[0.074 µM]	11µM*	8
COC(=O)c1ccccc1NC(=O)/C=C/c1ccco1	-15%[1.9 µM]	0%	-9
N#Cc1cn(CCCOc2ccccc2)c2ccccc12	3%[10 µM]	?	8
Cc1cc(C(=O)COC(=O)c2ccc3c(c2)OCO3)c(C)n1CC1CCCO1 (configuration not stated)	-19%	-6%	.
C=CCNC(=S)Nc1ccc(Cl)cc1F	-30%	-5%	.
CCCCNC(=S)Nc1ccc2cn[nH]c2c1	-12%[10 µM]	-17%	-84*
NC(=O)COc1ccc(=O)n(-c2ccccc2)n1	8%	1%	1
COCCN1C(=O)c2ccc(C(=O)Nc3nccs3)cc2C1=O	10%[0.074 µM]	-4%	-111*
Cc1cc(C)cc(N2C(=O)CN(Cc3sccc3C)C2=S)c1	15%[10 µM]	16%	-28
CC1CCN(S(=O)(=O)c2cccc(C(=O)N(Cc3ccccc3)c3ccccn3)c2)CC1	-17%	11µM*	.
O=C(O)CCN1CCOCC1	-9%	7%	31
Cc1ccc2[nH]c(=O)c(CN(Cc3nnnn3C3CCCC3)C3CCCCC3)cc2c1	-12%[10 µM]	-11%	-100*
CC[C@@H](C)[C@H](NC(=O)OC(C)(C)C)c1nnc(S(=O)(=O)Cc2cc(C)ccc2C)o1	?	?	2
O=[N+]([O-])c1cc(C(F)(F)F)ccc1-n1nnc2ccccc21	4%[10 µM]	0%	-20
COc1ccc(-c2cc(-c3ccc(OC)cc3)c(C#N)c(SC)n2)cc1	-2%[10 µM]	-4%	-100*
SMILES	HTT cytoprotect	HttQ103 aggreg	PNC inhibitor
Fc1ccccc1-c1nc(-c2ccccc2)no1	0%[10 µM]	-21%	-100*
CCCS(=O)(=O)N1CCCC(c2nc(-c3ccc(OC)cc3)no2)C1 (configuration not stated)	3%	-12%	?
CC(C)N=c1c([N+](=O)[O-])nn(C)n1O	-3%	28%	.
NNC(=O)CSc1nc(-c2ccccc2)cn1-c1ccccc1	-36%[10 µM]	-17%[9.22 µM]	.
O=C(NCC1CCCO1)c1ccccc1 (configuration not stated)	9%	-8%	5
CCCCN(C(=O)Oc1ccccc1)C1CCS(=O)(=O)C1 (configuration not stated)	-1%[10 µM]	-10%[9.22 µM]	.
COc1cccc(CNc2ncnc3cc(Cl)ccc23)c1	-39%[1.9 µM]	10%[9.22 µM]	.
COc1cc2c(cc1OC)C(c1cc3cc4c(cc3[nH]c1=O)OCO4)N(C(=O)C1CC1)CC2 (configuration not stated)	-1%[10 µM]	28%	-100*
CC(NC(N)=O)C(=O)OCc1ccc(Cl)cc1Cl (configuration not stated)	5%	-6%	21
C[C@H]1[C@@H](OC(=O)CCC(=O)O)OC2OC3(C)CC[C@H]4[C@H](C)CC[C@@H]1[C@@]24OO3 (some centres not stated)	-97%	3.2µM*	.
